Our source for the Potency values is PubChem BioAssay (NCATS).

Test [1] concerns the target Aldehyde dehydrogenase, mitochondrial (Homo sapiens) (UniProt P05091). Put plainly: qHTS for Inhibitors of the Aldehyde Dehydrogenase Family (ALDH2) Primary screen (AID 2061308). Note: nearly all actives have a fitted effect of over 55% in size. The following applies: ALDH2 enzyme inhibition qHTS, 1536-well; series mostly up to 56 µM. In general terms: qHTS replaces the single test concentration by a dilution series.
The target in test [2] is Retinaldehyde dehydrogenase 3 (Homo sapiens) (UniProt P47895). Put plainly: qHTS for Inhibitors of the Aldehyde Dehydrogenase Family (ALDH1A3) Primary screen (AID 2061315). The following applies: ALDH inhibition qHTS; series mostly up to 56 µM.

Molecules are shown by their SMILES. Results filed as inconclusive are left out. Entries that show only a call come without a potency. Calls of active or inactive are those of the source. Calls come from the whole dose curve; as a rule, active = well fitted curve in the direction sought with a large enough effect; inconclusive = small, poorly fitted or top-dose-only effect, or another doubt; inactive = no such curve, though single readings can be large; an effect the other way counts as inactive or inconclusive.

On to `CCCCNc1nc(C)nc2c1nc(-c1ccccc1)n2CCCN1CCCCC1C` (stereo not given), for which the Potency result in test [1] and in test [2] was “inactive” throughout.
`CC1(C)CC[C@]2(C(=O)O)CC[C@]3(C)C(=CCC4[C@@]5(C)C[C@@H](O)[C@H](O)[C@@](C)(CO)C5CC[C@]43C)C2C1` (stereo not given in full): the Potency result in test [1] and in test [2] was “inactive” each time.
Turning to `O=C(Nc1ncc(Cc2ccc(C(F)(F)F)cc2)s1)c1cnc(-c2ccccc2)s1`, the Potency result in test [1] and in test [2] was “inactive” each time.
Take `Cc1cc2c(s1)c1cnn(Cc3ccc(F)c(Cl)c3)c(=O)c1n2C`: the Potency result in test [1] and in test [2] was “inactive” each time.
On to `CC(=O)Nc1ccc(C(=O)Nc2ccc(-c3nc4ccccc4[nH]3)cc2)cc1`, for which the Potency result in test [1] and in test [2] was “inactive” each time.
For `CN1C(=O)CCc2cc(S(=O)(=O)Nc3ccc(Cl)c(Cl)c3)ccc21`, the Potency entry in test [1] and in test [2] was “inactive” in each case.
`CC1=C[C@@H]2[C@H]3[C@@H]4O[C@@](C)(CC[C@H]4O)[C@H]3CC(=O)[C@]23C(=O)N[C@@H](CC(C)C)[C@@H]3[C@@H]1C`: the Potency entry in test [1] and in test [2] was “inactive” in each case.
For the compound `C=C[C@H]1CN2CC[C@H]1C[C@@H]2C(O)c1ccnc2ccc(OC)cc12` (stereo not given in full), the Potency result in test [1] and in test [2] was “inactive” throughout.
On to `COc1ccc(CNc2ccc(-c3nc4ccccc4[nH]3)cc2)cc1OC`, for which the Potency result in test [1] and in test [2] was “inactive” each time.
Turning to `COc1cc2nc(Nc3ccccc3)nc(NC3CC3)c2cc1OC`, the Potency entry in test [1] and in test [2] was “inactive” in each case.
As to `O=C(CN1C(=O)N/C(=C\c2cccn2-c2cccc(C(=O)O)c2)C1=O)Nc1cccc(Cl)c1`, the Potency result in test [1] and in test [2] was “inactive” each time.
For `O=C(NCCCCN1CCN(c2cccc(Cl)c2Cl)CC1)c1cc2ccccc2s1`, the Potency entry in test [1] and in test [2] was “inactive” each time.
Regarding `O=S(=O)(c1ccc2c(c1)OCCO2)N1CCN(S(=O)(=O)c2ccc(Br)cc2F)CC1`, the Potency entry in test [1] and in test [2] was “inactive” throughout.
As for `Cc1ccc(OCCn2c(CCNC(=O)c3ccc(C#N)cc3)nc3ccccc32)cc1`, the Potency result in test [1] and in test [2] was “inactive” each time.
With `COc1cccc(C2c3c(ncn(-c4ccc(Br)cc4)c3=N)Oc3ccc4ccccc4c32)c1` (stereo not given), the Potency result in test [1] and in test [2] was “inactive” each time.
Turning to `O=C(OCC#CCSc1nnc(-c2cccc3ccccc23)o1)c1ccc2ccccc2c1`, the Potency entry in test [1] and in test [2] was “inactive” throughout.
Take `O=C(Nc1ccc2ccccc2c1)Nc1nnc(-c2ccccc2)s1`: the Potency result in test [1] and in test [2] was “inactive” each time.
For `COc1ccccc1NC(=O)C(OC(=O)CNC(=O)c1ccccc1)c1ccccc1` (stereo not given), the Potency entry in test [1] and in test [2] was “inactive” in each case.
Regarding `C/C=C(\C)C(=O)OC1C[C@@]2(COC(C)=O)O[C@H]2/C=C\[C@@]2(C)O[C@@H]2[C@H]2OC(=O)C(COC(C)=O)=C12` (stereo not given in full), the Potency result in test [1] and in test [2] was “inactive” each time.
On to `O=C(Nc1ccccc1)Nc1nnc(-c2ccncc2)s1`, for which the Potency result in test [1] and in test [2] was “inactive” each time.
Turning to `N[C@H](Cc1ccccc1)C(=O)Nc1ccc(Cl)cc1C(=O)c1ccc[nH]1`, the Potency entry in test [1] and in test [2] was “inactive” in each case.
On to `Cc1ccc(NS(=O)(=O)c2ccc(Cl)cc2)cc1C`, for which the Potency entry in test [1] and in test [2] was “inactive” in each case.
For `CC(=O)c1ccc(C(=O)Nc2nnc(-c3ccco3)o2)cc1`, the Potency entry in test [1] and in test [2] was “inactive” throughout.
On to `CC(C)(C)OC(=O)NCCOCCOCCOc1ccc(-c2no[n+]([O-])c2C#N)cc1`, for which the Potency result in test [1] and in test [2] was “inactive” each time.
`Cc1ccnc(NC(=S)N2CCc3ccccc3C2)c1`: the Potency entry in test [1] and in test [2] was “inactive” throughout.
As to `COc1ccc(-c2cnc(-c3cccc4c3-c3ccccc3C4=O)o2)cc1`, the Potency entry in test [1] and in test [2] was “inactive” throughout.
With `S=C(NCCCc1cnc[nH]1)NCCCN(Cc1ccc(Cl)c(Cl)c1)c1ccc(Br)cn1`, the Potency entry in test [1] and in test [2] was “inactive” throughout.
Consider `O=C1CCCC2=C1C1(CCCC1)N=C(Nc1nc3cc(Br)ccc3o1)N2`, for which the Potency entry in test [1] and in test [2] was “inactive” in each case.
Regarding `CCn1c2cc(C)sc2c2cnn(Cc3ccccc3F)c(=O)c21`, the Potency entry in test [1] and in test [2] was “inactive” throughout.
As to `Cc1sc(NC(=O)Cc2ccc3c(c2)OCO3)nc1-c1ccc2c(c1)CCN2C(=O)c1ccccc1F`, the Potency result in test [1] and in test [2] was “inactive” in each case.
For `NCCCC(=O)Nc1ccc(Cl)cc1C(=O)c1ccc[nH]1`, the Potency entry in test [1] and in test [2] was “inactive” in each case.
As for `O=C(Nc1ccc2ccccc2c1)Nc1nnc(-c2ccc(F)cc2)s1`, the Potency entry in test [1] and in test [2] was “inactive” each time.
On to `COc1ccccc1OC1=NS(=O)(=O)c2ccccc21`, for which the Potency result in test [1] and in test [2] was “inactive” throughout.
Turning to `Cc1ccnc(C(=S)N2CCN(c3cccc(C(F)(F)F)c3)CC2)c1`, the Potency entry in test [1] and in test [2] was “inactive” in each case.
Consider `Cc1cc2c(s1)c1cnn(Cc3cc(OC(F)(F)F)ccc3F)c(=O)c1n2C`, for which the Potency entry in test [1] and in test [2] was “inactive” each time.
Take `Cc1ccc(NS(=O)(=O)c2cccc(Cl)c2)cc1C`: the Potency result in test [1] and in test [2] was “inactive” throughout.
With `COC(=O)c1ccc(NC(=O)c2nc3ccccc3n(C)c2=O)cc1`, the Potency result in test [1] and in test [2] was “inactive” each time.
For the compound `COc1ccc(CCC(=O)c2c(O)cc(O)cc2O[C@@H]2O[C@H](CO)[C@@H](O)[C@H](O)[C@H]2O)cc1`, the Potency entry in test [1] and in test [2] was “inactive” throughout.
Take `Cc1ccc(-c2ccc(=O)n(CC(=O)NCCc3cnc[nH]3)n2)cc1`: the Potency result in test [1] and in test [2] was “inactive” throughout.
As for `COc1ccc(C2=Nn3c(nnc3-c3ccccc3Cl)SC2)cc1OC`, the Potency result in test [1] and in test [2] was “inactive” each time.
